# Compound activity: PubChem, National Center for Advancing Translational Sciences (NCATS)
# Sm TGR block – qHTS Assay for the Inhibitors of Schistosoma Mansoni Peroxiredoxins; Schistosoma mansoni thioredoxin glutathione reductase (TGR), Q962Y6; 3% of 360,000 active; purified TGR, DTNB reduction, TNB absorbance 405 nm; Potency, µM (highest dose often 114 µM), usual class: inhibitors; AID 485364, 2010; note: nearly all actives have a fitted effect of over 60% in size
#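 TGR 20 nM + NADPH 100 uM (dispensed conc.), cpd preinc 15 min RT; start with NADPH (500 uM addition) then DTNB (15 mM addition). Kinetic TNB absorbance, 405 nm filter. Four-parameter Hill fit across titration.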
# Pf growth 96h – Primary qHTS for delayed death inhibitors of the malarial parasite plastid, 96 hour incubation; P. falciparum luciferase reporter growth, 96 h; 6.9% of 320,000 active; Potency, µM (highest dose often 28.7 µM), hits mostly inhibitors
#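 Two parasite generations (96 h, 37 C, 5% CO2) of compound exposure in infected erythrocytes (0.05% parasitemia, 2% hematocrit). Luciferase-reporter P. falciparum; decreased luminescence indicates inhibited growth, aimed at apicoplast-acting delayed death.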
# Shiga inhibitor – A qHTS for Small Molecule Inhibitors of Shiga Toxin; Vero cells, Shiga toxin protein synthesis inhibition reporter; inhibition, % at 38.7 µM; 9.2% of 290,000 active; in the data active = inhibition mostly above about 28%, no sharp cut-off; inactive = mostly below about 43%
# CHX counter – Cycloheximide Counterscreen for Small Molecule Inhibitors of Shiga Toxin; cell reporter, cycloheximide protein synthesis inhibition counterscreen; 12% of 300,000 active; max response, %; in the data active = max response mostly above about 13%, no sharp cut-off; inactive = mostly below about 14%; note: read at 38.3 µM for the half of the compounds with a filed dose
# Pf growth 48h – Primary qHTS for delayed death inhibitors of the malarial parasite plastid, 48 hour incubation; 5.9% of 310,000 active; P. falciparum luciferase growth in erythrocytes, 48 h; Potency, µM (titrated, usually from 28.7 µM), usual class: inhibitors
#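 First compound was added to culture medium, then infected red cells at 0.1% parasitemia and 2% hematocrit (final). After incubation at 37 C under 5% CO2, luciferase detection reagent was dispensed and light output recorded.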
# NS1 function inh – qHTS Assay for Inhibitors of Influenza NS1 Protein Function | Potency, µM (doses to about 46.1 µM) | 0.4% of 270,000 active; calls by dose curve; note: actives are rising curves; nearly all actives have a fitted effect of over 50% in size
#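 In this qHTS, NS1 from influenza A is expressed in budding yeast, where it slows growth. Cells are switched from glucose to 2% galactose medium (pH 6.0, -URA), treated with compound, and growth recovery is read at OD600.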
# Flu NS1 inh – Assay for Inhibitors of Influenza NS1 Protein Function: Hit Validation; shares compounds with NS1 function inh; 1,400 tested, under 10 active; influenza NS1 function cell assay, 15-point titration; activity change, negative = inhibition, % at 32.9 µM; calls by dose curve
# PR8 titer – Assay for Inhibitors of Influenza NS1 Protein Function: Influenza virus replication assay in MDCK cells infected with virus A/PR/8/34; shares compounds with NS1 function inh; MDCK infected influenza A/PR/8/34, virus titer TCID50; active compounds read low; virus titer (log TCID50), log10 TCID50 at 5 µM; 30% of 95 active; call rule not given here
# Numbers stand for hits; 0 = inactive; ? = inconclusive; - = not tested or not shown; [ ] = dose if it differs, or a comment. Rows were chosen to be rich in hits. Some 21% of all compounds tested hit in one or more screens of this group. Unless noted, calls come from the whole dose curve; as a rule, active = well fitted curve in the direction sought with a large enough effect; inconclusive = small, poorly fitted or top-dose-only effect, or another doubt; inactive = no such curve, though single readings can be large; an effect the other way counts as inactive or inconclusive.
SMILES,Sm TGR block,Pf growth 96h,Shiga inhibitor,CHX counter,Pf growth 48h,NS1 function inh,Flu NS1 inh,others
Cc1cc(=O)[nH]c(N/N=C/c2c(O)n(-c3ccccc3)c(=O)c3ccccc23)n1,0,0,0,0,0,10µM,0,
N#C/C(=C/c1ccc(N2CCCCC2)o1)C(=O)Nc1ccc2ccccc2c1,?,?,88,40,?,11µM,0,
O=C(Nc1ccccc1C(=O)O)c1cccc(NS(=O)(=O)c2ccc(Br)cc2)c1,0,0,-,0,0,7.94µM,0,
Cc1ccccc1S(=O)(=O)Nc1nc2ccccc2nc1N1CCc2ccccc2C1,0,0,93,37,0,18µM,0,
COc1ccc2c(c1)CN([C@H](C)[C@@H]1CC[C@@H]3[C@H]4CC[C@H]5C[C@@H](O)CC[C@@]5(C)[C@H]4CC[C@]31C)CO2,-,-,-,-,-,0,-,
CCOc1ccccc1NC(=O)NC(CC)c1c(-n2cccc2)sc2c1CCN(C)C2 (centres undefined),0,-,-,-,-,-,-,
COC(=O)Cc1cn(-c2ncc(C(F)(F)F)cc2Cl)c2ccccc12,0,?,0,0,-,0,-,
CCc1cccc(C)c1NC(=S)NCc1ccc2c(c1)cc(C)n2C,0,6.6µM,0,0,?,14µM,0,
CCOC(=O)/C=C1\NC(C)(C)Cc2cc(OC)c(O)cc21,0,0,0,0,?,?,0,
C[C@H](NC(=O)c1nc[nH]c1C(=O)N[C@@H](CCCCNC(=O)OC(C)(C)C)C(=O)OC(C)(C)C)C(=O)OCc1ccccc1,0,0,0,0,?,10µM,0,
COc1ccc(CCN(Cc2nc3ccccc3c(=O)[nH]2)C(=O)c2ccco2)cc1OC,0,0,0,0,?,8.9µM,0,
CCCOc1ccc(C(=O)CCC(=O)OCC(=O)Nc2cccc(S(N)(=O)=O)c2)cc1,0,0,-,-,0,-,-,
Clc1ccc(Oc2ccccc2)c2ncccc12,0,0,0,0,0,0,-,
Cc1noc(/C=C/N(C)C)c1S(=O)(=O)N1CCCC(C(=O)NC(C)c2ccccc2)C1 (centres undefined),0,?,0,0,?,1.8µM,?,PR8 titer=0
O=S(=O)(NC1=NCCCCC1)c1ccc(Cl)cc1Cl,0,?,-,-,?,-,-,
COc1ccccc1-n1c(SCC(=O)N2CCOCC2)nc(O)c(Cc2ccccc2)c1=O,0,-,0,0,0,?,0,
CC(C)(C)/C(O)=C/c1nc2ccccc2[nH]c1=O,0,0,0,0,0,0,-,
CN(CCC#N)C(=S)Nc1ccc(Oc2ccccc2)cc1,0,?,0,0,0,0,-,
O=C(CN(C(=O)c1csnn1)c1cccc2c1CCCC2)NC1CCCC1,0,?,0,0,0,0,-,
CC1(C)Cc2c(c(N3CCOCC3)nc3sc(-c4ccc(C(=O)O)o4)c(N)c23)CO1,?,0,0,0,12µM,?,0,
COc1cc(C(=O)NNC(=O)COc2ccc(Cl)cc2)ccc1OCC(=O)N1CCOCC1,0,?,-,-,0,-,-,
Cc1nn(-c2cc(N3CCOCC3)ccc2N)c(=O)c2ccccc12,0,0,0,0,0,14µM,0,
Cc1[nH]nc2ncc(C(=O)c3cc(F)ccc3O)cc12,0,?,0,0,-,0,-,
COc1ccc(C)cc1S(=O)(=O)N1CCN(C(=O)c2ncoc2-c2ccccc2C)CC1,0,0,0,0,0,?,0,
CC(=O)c1ccc(N2C(=NC(=O)C3CCCO3)SC3CS(=O)(=O)CC32)cc1 (centres undefined),0,0,0,0,0,0,-,
SMILES,Sm TGR block,Pf growth 96h,Shiga inhibitor,CHX counter,Pf growth 48h,NS1 function inh,Flu NS1 inh,others
CN(N=O)c1ccc(O)c(O)c1,-,-,-,-,-,5µM,0,
O=C(CSc1nnc(-c2ccncc2)n1Cc1ccccc1)NC1CCCCC1,0,0,0,0,0,0,-,
COc1cc(C(CC(=O)Nc2ccc(F)cc2F)N2Cc3ccccc3C2=O)cc(OC)c1OC (centres undefined),0,-,-,-,-,-,-,
CCN(CC(=O)Nc1ccc(NC(C)=O)cc1)C(=O)c1ccc2c(c1)OCCO2,0,?,-,-,0,-,-,
Cc1cc2cc(CNC(=O)c3ccc(S(=O)(=O)N4CCCC4)cc3)ccc2n1C,0,9.3µM,0,0,?,10µM,0,
COC(=O)[C@@]1(Cc2ccc(F)cc2)[C@H]2c3cc(C(=O)N4CCCC4)n(CCc4c[nH]c5ccc(OC)cc45)c3C[C@H]2CN1C(=O)c1ccccc1,0,1µM,0,0,?,13µM,0,
CCCCC1=CC2=C(c3ccco3)C(=O)C(C)(OC(=O)c3ccc(OC)cc3)C(=O)C2=CN1CCc1ccccn1 (centres undefined),?,?,0,0,?,?,0,
O=C(O)CCC(=O)N1CCc2cc(S(=O)(=O)NCCc3ccc(Cl)cc3)ccc21,0,?,0,0,0,0,-,
Cc1cc(Nc2ccc(F)cc2F)n2nc(C)nc2n1,0,0,0,0,0,12.6µM,0,
O=C(NC(=S)Nc1ccc(CN2CCOCC2)cc1)c1ccccc1[N+](=O)[O-],0,0,0,0,0,0,-,
C/C(=N/NC(=O)CNC(=O)C1COc2ccccc2O1)c1ccc([N+](=O)[O-])cc1 (centres undefined),0,0,0,0,0,0,-,
Cc1ccccc1NS(=O)(=O)c1ccc2oc(=O)ccc2c1,0,?,0,0,?,0,-,
CC(=O)c1ccc(COC(=O)c2ccccc2NC(=O)C(C)C)cc1,-,0,0,0,0,0,-,
O=C(C1CCC1)N1CCc2cc(S(=O)(=O)NC3CCCc4ccccc43)ccc21 (centres undefined),0,0,0,0,-,0,-,
CS(=O)(=O)N1CCc2cc(-c3csc(NC(=O)Cc4cccs4)n3)ccc21,0,0,0,0,0,11µM,0,
CCCCC(Sc1nc2cc3c(cc2c(=O)n1CCCC(=O)NCc1ccc2c(c1)OCO2)OCO3)C(=O)OCC (centres undefined),0,-,-,-,-,-,-,
Cc1ccccc1-n1nc2c(c1NC(=O)C(C)(C)C)CS(=O)(=O)C2,0,0,0,0,0,0,-,
NNC(=O)c1csc(Cc2c(Cl)sc3ccc(Cl)cc23)n1,0,0,0,0,0,?,0,
C[C@H](NC(=O)OC(C)(C)C)C(=O)N/N=C/c1ccc2nccnc2c1,0,0,0,0,0,0,-,
